From PubChem BioAssay
Hits are enriched below; roughly 3.6% of the tested compounds scored in any of these assays.
Mdm2-MdmX inh: inhibitors of human Mdm2/MdmX interaction | SaOS-2 split-luciferase Mdm2/MdmX complementation, luminescence | AID 485346 | inhibition, % at 8 µM | hit rate 3% among 330,000 | O15151+Q00987;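 active = inhibition of at least 50% at 8 µM in the primary screen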
Target sequence (O15151 whole entry, looked up): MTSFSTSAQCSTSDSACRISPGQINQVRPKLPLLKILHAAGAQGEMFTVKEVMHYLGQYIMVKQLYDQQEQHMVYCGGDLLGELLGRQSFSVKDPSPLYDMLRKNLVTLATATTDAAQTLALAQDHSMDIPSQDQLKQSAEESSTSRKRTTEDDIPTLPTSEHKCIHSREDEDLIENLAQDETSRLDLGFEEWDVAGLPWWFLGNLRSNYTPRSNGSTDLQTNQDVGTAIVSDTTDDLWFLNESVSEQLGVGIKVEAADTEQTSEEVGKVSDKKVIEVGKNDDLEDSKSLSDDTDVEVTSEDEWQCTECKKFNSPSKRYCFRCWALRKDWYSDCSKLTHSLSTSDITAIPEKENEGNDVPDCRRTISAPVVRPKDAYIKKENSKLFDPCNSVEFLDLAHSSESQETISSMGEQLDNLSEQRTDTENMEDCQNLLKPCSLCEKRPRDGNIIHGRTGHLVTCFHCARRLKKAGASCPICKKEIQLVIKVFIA
Target sequence (Q00987 whole entry, looked up): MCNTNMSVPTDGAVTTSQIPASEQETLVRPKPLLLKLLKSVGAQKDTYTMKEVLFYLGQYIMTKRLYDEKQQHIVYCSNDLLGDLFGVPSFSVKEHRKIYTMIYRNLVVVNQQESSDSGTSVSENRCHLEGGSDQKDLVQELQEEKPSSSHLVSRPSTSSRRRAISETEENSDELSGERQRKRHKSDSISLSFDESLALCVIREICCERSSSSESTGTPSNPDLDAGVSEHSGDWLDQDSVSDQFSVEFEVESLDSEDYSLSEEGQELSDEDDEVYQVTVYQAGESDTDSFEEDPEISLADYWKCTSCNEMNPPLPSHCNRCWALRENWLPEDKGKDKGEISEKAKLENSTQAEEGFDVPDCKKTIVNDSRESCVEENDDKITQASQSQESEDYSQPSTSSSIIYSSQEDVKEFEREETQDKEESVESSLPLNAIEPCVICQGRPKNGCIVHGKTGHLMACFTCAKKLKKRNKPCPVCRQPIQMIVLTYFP
CF NFkB block: inhibitors of cystic fibrosis induced NF-kB; hit rate 0.86% among 360,000; inhibition, % at 5 µM; KKLEB NF-kB-GFP reporter, PAF-induced, GFP fluorescence overnight;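 active = at least 50% inhibition at 5 µM, scaled per plate between neutral and stimulator controls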;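 note: PAF is a Pseudomonas aeruginosa culture filtrate used as stimulus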
HSP90 refold inh: inhibitors of HSP90 luciferase refolding in rabbit reticulocyte lysate; luciferase refolding luminescence, 3 h; inhibition, % at 5.6 µM; hit rate 0.91% among 290,000; AID 1789;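 active = inhibition above the screen-wide mean plus 3 SD, computed separately per campaign, cut at about 16% in these data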;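 note: inhibitors lower the luminescence because luciferase stays unfolded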
Peg3 prom inh: reduces Peg3 promoter-driven luciferase expression in HeLa; AID 588405; HeLa PEG-Prom luciferase reporter, luminescence, overnight; inhibition, % at 20 µM; hit rate 1.7% among 360,000;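 active = inhibition of at least 50% at 20 µM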
LGR2 antag: Drosophila LGR2 receptor signaling inhibition | HEK293 LGR2, CRE-luciferase, bursicon-stimulated, 4 h | inhibition, % at 9.99 µM | hit rate 0.35% among 380,000 | AID 720647;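 active = drop in luminescence signal, shown as inhibition above about 50% in the replicate tests, limit read from the data, passing the limit was not always enough; inconclusive = probably only some replicates passing the limit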;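 note: agonist challenge used bursicon conditioned medium at about half maximal strength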
KKLEB tox: CF airway cell cytotoxicity counter-screen; KKLEB CF airway cells viability, ATPlite luminescence, overnight; active compounds read low; cells stimulated with P. aeruginosa culture filtrate; activity change (cytotoxicity), % at 5 µM; hit rate 0.36% among 360,000; AID 602141;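 active = corrected activity change at or below -50% at 5 µM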
Mdm2-MdmX conf: human Mdm2/MdmX binding inhibition, confirmed | inhibition, % at 8 µM | hit rate 55% among 10,000 | shares compounds with Mdm2-MdmX inh | luminescent assay | AID 489028; in the data active = inhibition above about 40%
FLuc counter: inhibits full-length luciferase, flagging false Mdm2/MdmX hits. shares compounds with Mdm2-MdmX inh. SaOS-2 full-length luciferase counterscreen, luminescence. inhibition, % at 8 µM. hit rate 77% among 6,200. AID 504607;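 active = mean inhibition at 8 µM reaching about 37%, which flags the compound as non-specific, limit read from the data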;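 note: p53-null SaOS-2 cells with luciferase driven by a doxycycline-inducible promoter; compound on cells about two nights before reading with doxycycline added after day one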
Numbers stand for hits; n = inactive; u = inconclusive; x = no result shown.

SMILES | Mdm2-MdmX inh | CF NFkB block | HSP90 refold inh | Peg3 prom inh | LGR2 antag | KKLEB tox | Mdm2-MdmX conf | FLuc counter
Oc1ccc(CCNc2c3ccccc3nc3ccccc23)cc1O | 64.0 | n | n | 108.7 | n | n | 51.2 | 76.2
O=C(O)c1ccc(Cl)c(S(=O)(=O)N(Cc2ccccc2)c2ccc(Cl)cc2)c1 | n | n | n | n | n | n | x | x
COc1ccc(C(=O)NC(=S)Nc2cc3oc4ccccc4c3cc2OC)cc1 | n | n | n | n | n | n | x | x
CCC(=O)Nc1nnc(SCC(=O)c2ccc3c(c2)Cc2ccccc2-3)s1 | 55 | n | n | n | n | n | n | x
O=C(N/N=C/c1cc(Cl)cc([N+](=O)[O-])c1O)c1cc(-c2ccccn2)nc2ccccc12 | 58.6 | n | n | n | n | n | n | x
COCCNC(=O)C[C@@H]1CC[C@H](NS(=O)(=O)c2ccc(C)cc2)[C@@H](CO)O1 | x | x | x | x | n | x | x | x
O=C(Nc1cccc(Cl)c1)Nc1nnc(CC2=CCCCC2)s1 | 80 | n | n | n | n | n | 43 | 88
COc1cccc(/C=N/NC(=O)c2cc(-c3ccccn3)nc3ccccc23)c1O | 75.5 | n | x | n | n | n | 60.0 | 40.0
COc1ccc(Cc2nnc(NC(=O)c3cc(OC)cc(OC)c3)s2)cc1 | 52.0 | n | n | n | n | n | 46.1 | 86.1
O=c1[nH]cnc2c1sc1nc(C(F)F)cc(-c3ccccc3)c12 | 53 | n | x | n | n | n | n | x
Cc1nc(N)sc1-c1csc(Nc2ccccn2)n1 | x | n | n | n | x | n | x | x
Cc1ccc(C(=O)NC(=S)Nc2cc(C(F)(F)F)ccc2Cl)cc1 | 55.1 | n | n | n | x | n | n | x
COc1cccc([C@@H]2Oc3ccc(OC)cc3C(=O)[C@H]2OC(=O)N[C@H](C)C2CCCCC2)c1 | n | x | n | x | x | x | x | x
Cc1cc(C)cc(OCc2ccc(C(=O)O)o2)c1 | n | n | n | n | x | n | x | x
Cc1ccc(-c2nc3ccccc3c(=O)o2)cc1 | n | n | n | n | n | n | x | x
O=C(/C=C/c1ccco1)NC(=S)Nc1ccc(C(=O)O)cc1 | n | n | n | n | n | n | x | x
Cn1c(=O)oc2cc(S(=O)(=O)N3CCCc4ccccc43)ccc21 | 54.6 | n | n | n | n | n | 59.2 | 65.2
CCOc1cc(/C=N/NC(=O)c2nnn(-c3nonc3N)c2C)ccc1OCc1ccc(C)cc1 | x | n | x | n | n | n | x | x
CO[C@H]1CN(C)C(=O)c2ccc(NC(C)=O)cc2OC[C@H](C)N(C(=O)CC2CC2)C[C@H]1C | x | x | x | x | n | x | x | x
CCN1CCN(c2cc(C)c3cc(NC(=O)c4ccc5c(c4)OCO5)ccc3n2)CC1 | 71.0 | n | n | n | n | n | 49.7 | 84.5
COC(=O)c1cnc(Oc2ccc(NC(=O)NC(=O)c3c(F)cccc3F)cc2)cc1C(F)(F)F | n | n | n | n | n | n | x | x
CCNC(=O)[C@H]1[C@H](CO)[C@H]2Cn3c(ccc(C4=CCCCC4)c3=O)[C@@H]1N2CCC(F)(F)F | x | x | x | x | n | x | x | x
Cn1ncc(SCc2ccccc2)c(Cl)c1=O | 52 | n | n | n | n | n | n | x
CSc1ncc(Cl)c(C(=O)Nc2ccccc2[N+](=O)[O-])n1 | n | n | n | n | n | n | x | x
CCCC(=O)NC(c1ccc(OC)cc1)c1c(O)ccc2ccccc12 (stereo not drawn) | 50 | n | n | n | n | n | n | 61
SMILES | Mdm2-MdmX inh | CF NFkB block | HSP90 refold inh | Peg3 prom inh | LGR2 antag | KKLEB tox | Mdm2-MdmX conf | FLuc counter
CCOC(=O)c1ccc(Nc2nc(=O)c3cccnc3s2)cc1 | 70.9 | n | n | n | x | n | 40.6 | 72.5
COc1ccc(S(=O)(=O)N(C)C[C@@H]2OCc3cn(nn3)CCCC(=O)N([C@H](C)CO)C[C@@H]2C)cc1 | x | x | x | x | n | x | x | x
CC(=O)N1CCC(=NNC(=O)c2cc3ccccc3cc2O)CC1 | 61.8 | n | n | n | n | n | 50.8 | 58.3
O=C(Cc1ccccc1)NC(=S)Nc1cc(C(F)(F)F)ccc1Cl | n | n | n | n | x | n | x | x
S=C1NC2=C(CCCC2=C2SCCS2)C(c2ccccc2)N1 (stereo not drawn) | 64.8 | n | n | n | n | n | n | x
O=C(C[C@@H]1CC[C@@H]2[C@H](COC[C@@H](O)CN2CCC(F)(F)F)O1)NCC1CCCCC1 | x | x | x | x | n | x | x | x
CCOC(=O)/C(=C\c1ccccc1)C(=O)c1cc(C(C)=O)c(Nc2ccccc2)s1 | 97 | n | n | 104 | x | n | 93 | 45
COc1cccc(/C=N/Nc2ncnc3c2ncn3Cc2ccccc2)c1O | 82 | n | n | n | n | n | 82 | 63
c1ccc2c(c1)CC(N1CCCCC1)c1ccccc1S2 (stereo not drawn) | n | n | x | n | n | n | x | x
Cn1cccc1/C=N/NC(=O)c1sc2cc(Cl)ccc2c1Cl | 73.5 | x | n | x | n | x | n | 47.7
CCCNC(=O)N(C)C[C@@H]1Oc2ncc(-c3ccncc3)cc2C(=O)N([C@H](C)CO)C[C@H]1C | x | x | x | x | n | x | x | x
COc1ccc(-c2cc(-c3ccccc3)c(C#N)c(S(C)(=O)=O)n2)cc1 | 89.8 | n | n | 104.4 | x | n | n | x
Cc1ccc2cc(C#N)c(SCc3nnc(-c4ccccc4[N+](=O)[O-])o3)nc2c1 | 87.1 | n | n | n | n | n | 78.7 | 72.3
COCC(=O)Nc1ccc2c(c1)C(=O)N(C)C[C@H](OC)[C@H](C)CN(CCC(F)(F)F)[C@H](C)CO2 | x | x | x | x | n | x | x | x
CCOc1cc(CNCc2ccccc2)ccc1OCc1ccc(Cl)cc1 | 55.0 | n | n | n | n | n | n | x
COc1ccc2nc(NC(=O)C3CCN(S(=O)(=O)c4cccc5nsnc45)CC3)sc2c1 | 65.3 | n | n | 81.3 | x | n | 66.1 | 38.6
O=C(/C=C/c1cccc(Cl)c1)c1nc2ccccc2[nH]1 | 92 | n | n | n | x | n | n | x
COc1cc2c3nnc(-c4ccccc4)c-3cn(Cc3ccccc3F)c2cc1OC | 84 | x | n | x | n | x | 53 | 40
Cc1ccc(NC(=O)CN2C(=O)S/C(=C\c3ccccn3)C2=O)cc1C | 68.2 | n | n | n | n | n | n | x
Cc1ccc(NC(=O)c2ccccc2NS(=O)(=O)c2ccc(F)cc2)cc1S(=O)(=O)N1CCCCC1 | 89 | n | n | 52 | u | n | 91 | n
